These results are taken from PubChem BioAssay AID1259343 (VanderVen Lab, College of Veterinary Medicine, Cornell …, 2017).

In all, about 6,200 compounds went through this assay and about 2,900 (47%) were called active. The set was probably picked from earlier hits. The list shows a part of the results. Unmarked numbers belong to inactive results. Rule as the data show it: active = inhibition above about 50%; inactive = the rest.

The experiment in a line: Mycobacterium tuberculosis growth inhibition, primary screen (AID 1259343). Particulars: inhibition: at 10 µM, active compounds read high; outcome: 10 uM.
The inhibition is the relative decrease from the control value, in per cent. Take `COc1ccc2c(c1)OCC(C(=O)C(C#N)c1nc3ccccc3o1)C2` (stereo not drawn): the inhibition is 99.3% (active).
For `O=[N+]([O-])c1ccc(NS(=O)(=O)Cc2ccccc2)cc1`, the inhibition was 73.9% (active).
As for `CC1Cc2ccccc2N1Cc1cccc(C(N)=O)c1` (stereo not drawn), the inhibition was 25.1%.
With `O=c1oc2ccccc2cc1S(=O)(=O)c1ccc(Cl)cc1`, the inhibition was -58.5%.
In the case of `CCc1csc(NC(=O)C2=NOC(c3ccccc3)C2)n1` (stereo not drawn), the inhibition was 64% (active).
For `CN(C)c1ccc(C=NNc2ccc(F)cc2F)cc1`, the inhibition is 14.3%.
In the case of `COCC(C)C1CCN(C(=O)CC23CC4CC(CC(C4)C2)C3)CC1` (stereo not drawn), the inhibition was -13.6%.
With `CCCCNC(=S)NN=Cc1ccc(C)o1`, the inhibition is 81.2% (active).
Turning to `COc1ccc(C=NOCc2ccc(Cl)c(Cl)c2)c(OC)c1`, the inhibition was 32.8%.
With `CNC(Cc1ccc(Br)cc1)Cc1ccc(Br)cc1`, the inhibition was 68.1% (active).
As for `c1ccc(CC(Cc2ccccc2)=NNc2nncc3ccccc23)cc1`, the inhibition is 9.04%.
The value for `CC(C)c1ccc(-c2nnc(N)s2)cc1` was 72.1% (active); that for `O=C(Nc1nc2c(s1)CCN(Cc1ccccc1)C2)c1cccc(F)c1` was 21.5%.
Under `Cc1noc(CNc2cc(Cl)ccc2Oc2ccccc2)n1` stands 33.9%.
Regarding `Cc1cc2nn(-c3ccc(C(C)C)cc3)nc2cc1N`, the inhibition was 14.7%.
`COC(=O)c1ccc(C=Cc2ccc3cccc(O)c3n2)cc1`: the inhibition is 63.1% (active).
Turning to `CC(C)NC(=O)NC(=O)COC(=O)C1CC1`, the inhibition is 23.7%.
For `Cc1nc(COc2ccc(C(=O)NCc3ccc(F)cc3)cc2)cs1`, the inhibition was -15.9%.
Turning to `CCN(Cc1cccc(C(N)=O)c1)c1ccccc1C`, the inhibition is 27.3%.
For `O=C1NC(=Nc2ccccc2Cl)S/C1=C\c1ccsc1`, the inhibition is 59.3% (active).
The value for `Cn1c(Cc2ccccc2)nn(CN2CCC3(CC2)OCCO3)c1=S` was 8.21%; that for `C=CCn1c(SC(C)c2nc3sc(C)c(C)c3c(=O)[nH]2)nnc1C1CCCCC1` (stereo not drawn) was 0.9%; that for `CCOc1ncccc1C(=O)NCc1ccc(C)c(F)c1` was 35.2%.
`CN(Cc1ccc(OC(F)F)cc1)S(=O)(=O)c1cccc(C#N)c1`: the inhibition was 28%.
As for `CCc1nc2c(OCCOc3ccc(F)cc3)cccn2c1N(C)C(=O)c1ccccc1F`, the inhibition is 45.2%.
Regarding `Cc1ccccc1OCC1CCCN(Cc2nc(Cc3ccccc3F)no2)C1` (stereo not drawn), the inhibition is 47%.
Under `C(=Cc1ccccc1)CSc1nnc(-c2c[nH]c3ccccc23)o1` stands 19.9%; under `COc1ccc(-c2nnn(CC(=O)Nc3ccc(C)c(F)c3)n2)cc1OC`, 86.6% (active).
The value for `Brc1ccccc1-c1nnc(SCc2nnc(-c3ccco3)o2)o1` was -32.1%; that for `CCCCN1CCC(COC(=O)c2cc(Cl)c(N)c3c2OCCO3)CC1` was 98.9% (active).
On to `CC1(Cc2ccccc2Cl)C(=O)Nc2c(Cl)ccc(Cl)c21` (stereo not drawn), for which the inhibition was 20.4%.
As for `CN(CCC(O)c1ccccc1)C(=O)c1ccc(Cl)s1` (stereo not drawn), the inhibition was 13.2%.
Under `C/C=C/c1c(F)c(F)c(Oc2ccc(C=O)cc2)c(F)c1F` stands 88.6% (active); under `O=[N+]([O-])c1ccc(NN=C2C3CC4CC2CC(O)(C4)C3)c([N+](=O)[O-])c1`, 25.5%; under `COc1ccc(-c2oncc2-c2ccccc2)c(O)c1`, -29.6%.
Take `COc1ccc(-c2nnc(CSC(=S)N3CCCC3)o2)cc1`: the inhibition was 84.2% (active).
As to `O=C(c1ccc2oc(CCCc3ccccc3)nc2c1)N1CCCCO1`, the inhibition is 50.9% (active).
Consider `COc1ccc2c(=O)c3c(oc2c1)C(=O)N(c1nccs1)C3c1ccc(C(C)(C)C)cc1` (stereo not drawn), for which the inhibition was 5.45%.
The value for `O=C(COc1ccc(F)cc1)NCCc1ccc(OC(F)F)cc1` was 90.5% (active); that for `COc1cccc(OC)c1OCCOc1ccc(C)cc1Br` was 76.4% (active).
For the molecule `O=[N+]([O-])c1cnc(Nc2ccc(O)cc2)c([N+](=O)[O-])c1`, the inhibition result is “inactive”.
Under `CC(C)=CCN1N=C(c2ccccc2)C(O)O1` (stereo not drawn) stands 86% (active); under `C(=NNc1nc2ccccc2[nH]1)c1c(-c2ccccc2)[nH]c2ccccc12`, 28.8%.
As for `CC1CCc2sc(-c3nn(CN4CCN(c5cnccn5)CC4)c(=S)o3)cc2C1` (stereo not drawn), the inhibition was 95.3% (active).
For the molecule `Clc1cccc(C2Nc3cccc4cccc(c34)N2)c1Cl`, the inhibition was 97.7% (active).
The value for `CN(CC1COc2ccccc2O1)C(=O)NCCc1ccsc1` (stereo not drawn) was -41.3%.
On to `Clc1ccc2c(Oc3ccc(Br)cc3)ccnc2c1`, for which the inhibition is 58% (active).
On to `CC1CCN(c2nnc(C(=O)Nc3ccccc3)c3ccccc23)CC1`, for which the inhibition was 24.6%.
In the case of `Cc1cc(NC(=O)c2cccn(Cc3ccc(Cl)cc3)c2=O)c2ccccc2n1`, the inhibition is 20.7%.
The value for `CN(C)C(=O)N1CCC(C(=O)Nc2ccc(Oc3ccccc3)cc2)CC1` was 81.9% (active).
In the case of `Nc1ccc2c(c1)-c1ccccc1C2`, the inhibition was -7.01%.
On to `CN(CC(O)COCc1ccc2c(c1)OCO2)c1ncc(C(F)(F)F)cc1Cl` (stereo not drawn), for which the inhibition is 78% (active).
Turning to `Nc1nc(-c2ccc(F)cc2)cs1`, the inhibition is 90.4% (active).
With `CC1CC(=NNc2nc3ccccc3s2)CC(C)(C)C1` (stereo not drawn), the inhibition is 23.3%.
As to `O=S(=O)(Nc1ccccc1Br)c1ccc(Br)s1`, the inhibition is 83.3% (active).
Regarding `O=C(OC(C(=O)Nc1cc(Cl)cc(Cl)c1)c1ccccc1)C1=COCCO1` (stereo not drawn), the inhibition is 78.7% (active).
Under `C=C(C)C1Cc2c(ccc(C(=O)O)c2O)O1` (stereo not drawn) stands 48.9%; under `O=C(O)c1cc2cc(Cl)sc2s1`, 37%.
Turning to `Cn1c(=S)[nH]c2c(-c3ccccc3)csc2c1=O`, the inhibition is 20.9%.
The value for `Clc1ccc(OCCN2CCc3ccccc3C2)cc1` was 87.5% (active).
`CN(C1CCCCC1)S(=O)(=O)c1ccc(Br)cc1Cl`: the inhibition was -4.67%.
Take `CC(=NNC(N)=S)C12CC3CC(CC(C3)C1)C2`: the inhibition is 14.6%.
Under `CC(C)c1ccc(-c2noc(CN(C)c3ccccc3)n2)cc1` stands 63.2% (active); under `CCN(CC)S(=O)(=O)c1ccc(C(=O)Nc2nc(-c3ccccc3)cs2)cc1`, 35.8%.
With `Cc1cc(NC(=O)Cc2ccccc2)n(-c2nc(C)c(C)c(=O)[nH]2)n1`, the inhibition was 99.4% (active).
Regarding `CCc1ccc(CN(C)C(=O)NCCC2CCCC2)cc1`, the inhibition was 99.2% (active).
Turning to `CCOC(=O)c1ccc(NC(=O)N2CCc3nc(Cc4ccccc4OC)nc(N4CCOCC4)c3C2)cc1`, the inhibition was 61.8% (active).
Turning to `N#Cc1nc(COc2ccc(Cl)cc2)oc1N1CCCC1`, the inhibition is 92.6% (active).
In the case of `O=C(/C=C/c1cc(C(F)(F)F)ccc1Cl)NCc1ccon1`, the inhibition was -0.62%.
For the molecule `c1cnc2c(c1)ccc1cccnc12`, the inhibition was 95.2% (active).
Turning to `Cc1cc(C(=O)O)c(C)n1C`, the inhibition is -7.58%.
Under `CC(C)c1ncc(CN2CCCC(CCc3cccc(C(F)(F)F)c3)C2)cn1` (stereo not drawn) stands 93.2% (active); under `COc1c(C)cc(C(=O)C2CCCN(Cc3cnc(SC)nc3)C2)cc1C` (stereo not drawn), 47.7%; under `O=C(CCn1[nH]c(=O)ccc1=O)Nc1nc(-c2ccc(Cl)s2)cs1`, 49.2%.
Consider `CC(C)c1cc(C(=O)N2CCCC(N3CCN(c4cccc(C(F)(F)F)c4)CC3)C2)on1` (stereo not drawn), for which the inhibition was 46.1%.
Under `COC(=O)CCc1c(C)nn(-c2nc(C)cc(=O)[nH]2)c1C` stands 43.3%; under `O=C(O)c1csc(-c2ccc(Cl)cc2Cl)n1`, 39.2%; under `CN=c1scc(-c2ccc(F)cc2)n1N=Cc1ccccc1Br`, -41.8%.
The value for `CSc1nc2ccc(N=Cc3c[nH]c4ccccc34)cc2s1` was 95.1% (active); that for `O=c1[nH]c2cc(Cl)c(Br)cc2o1` was 81.6% (active).
With `Cc1ccc(N2CCN(C(=O)C34CC5CC(CC(C5)C3)C4)CC2)cc1Cl`, the inhibition is 10.8%.
As to `CC(=O)c1ccc(N2CCCC2)cc1OCc1cccc(C)c1`, the inhibition is 36.7%.
For `Cn1ccsc1=NC(=O)c1csc(-c2ccc(Cl)cc2)n1`, the inhibition is 15.8%.
The value for `O=C(COCC(F)(F)F)Nc1ccc2c(c1)C(=O)CCC2` was 81.5% (active); that for `O=C(Nc1ccc(Oc2ccccc2F)cc1)C1CCN(C(=O)C2CCCO2)CC1` (stereo not drawn) was “inactive”.
In the case of `Oc1c(Br)cc2oc3c(c2c1C=NCc1ccncc1)CCCC3`, the inhibition was 84% (active).
In the case of `C=C(C#N)C(O)c1ccc(-c2ccccc2)cc1` (stereo not drawn), the inhibition is 27.8%.
As to `Nc1ccc2nc(SCc3ccc(F)cc3)sc2c1`, the inhibition was 16.7%.
As to `NC(N)=NN=C1c2ccccc2-c2ccccc21`, the inhibition is -74.8%.
Turning to `CC(C)Cc1nc(CN(C)Cc2ccc3c(c2)CCO3)no1`, the inhibition was 21.8%.
Consider `c1ccc2c(c1)[I+]c1ccccc1-2`, for which the inhibition is 101% (active).
As for `Cc1cc(OCC2CN(C(=O)COCc3ccccc3)CCO2)ccc1Cl` (stereo not drawn), the inhibition was 50.5% (active).
As to `NC(=O)c1ccc2nc(-c3ccc(Oc4ccc(Cl)cc4)cc3)[nH]c2c1`, the inhibition is 64.4% (active).
For the molecule `N[C@H](C(=O)O)[C@@H]1CC(Cl)=NO1`, the inhibition was 91.8% (active).
For `CC(NC(=O)c1cccs1)C12CC3CC(CC(C3)C1)C2` (stereo not drawn), the inhibition is 67.3% (active).
Consider `Oc1ccccc1Oc1ccc(Oc2ccccc2O)cc1`, for which the inhibition was 25.7%.
On to `CSC(Nc1ccc(Br)cc1)=C(C#N)C#N`, for which the inhibition is 101% (active).
As to `N#CC(C(=O)C1c2ccccc2-c2ccccc21)c1nc2ccccc2s1` (stereo not drawn), the inhibition is 33.3%.
Under `Oc1cc(OCCN2CCN(Cc3ccc4c(c3)OCO4)CC2)ccc1-c1[nH]ncc1-c1ccccc1` stands 81.6% (active); under `Fc1cccc(Cl)c1C1Nc2cccc3cccc(c23)N1`, -12.9%.
Under `CC(C)c1cc(C(=O)NCc2nc(Cc3cccs3)no2)n(C)n1` stands 13.7%; under `CCOCCSc1nnc(C)c2cnn(-c3ccc(C)c(C)c3)c12`, 51.4% (active).
`Cn1c(=O)cc2c3c(cccc31)C(=O)c1ccccc1-2`: the inhibition is 11.1%.
